Most compounds without a hit are left out; they make up all but 4.8% or so of the library.
hgDAF12 agonist = H. glycines DAF-12 receptor agonists, primary screen, cell-based, luminescence, HEK293, GAL4 fusion, UAS-luciferase; activation, % at 6.8 µM; 370,000 tested, 1.8% active; HEK293 GAL4-hgDAF12 UAS-luciferase reporter, agonist luminescence; normalized to butyrate control; Nuclear hormone receptor DAF-12 (Heterodera glycines), GAL4 fusion;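 active = activation above a cutoff set at the mean of all screened compounds plus 3 SD, cut at about 10% in these data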;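 note: 0% = DMSO wells and 100% = sodium butyrate wells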
ssDAF12 agonist = S. stercoralis DAF-12 nuclear receptor activators, primary screen, cell-based, luminescence, HEK293, GRIP1 co-expression, lit1-tk-luc; 370,000 tested, 1% active; activation, % at 6.8 µM; HEK293 ssDAF-12/GRIP1 lit1-tk-luc reporter; % of 3 µM dafachronic acid response;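 active = activation above the mean over all tested compounds plus 3 SD, cut at about 0.9% in these data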;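 note: 0% = DMSO-only wells and 100% = 3 µM delta7-dafachronic acid wells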
SMARCA2 act = SMARCA2 (BRM) function activators, primary screen, cell-based, luminescence, high throughput; 370,000 tested, 1% active; AID 652017, 2013; MG213 cells, MMTV-luciferase reporter, dexamethasone, overnight; activation, % at 9.1 µM; in the data active = activation above about 7.8%;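 note: 0% = vehicle wells and 100% = reference activator wells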
hcDAF-12 act = H. contortus DAF-12 nuclear receptor activators, primary screen, cell-based, luminescence, HEK293, lit1-tk-luc reporter; HEK293 hcDAF-12 lit1-tk-luc reporter; 0% DMSO, 100% Δ7-dafachronic acid; activation, % at 6.8 µM; 370,000 tested, 1.4% active; AID 652067, 2013;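 active = activation above the mean of all tested compounds plus 3 SD, cut at about 5.5% in these data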;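 note: 100% = response to 3 µM Δ7-dafachronic acid high control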
DAX1 inh-1 = DAX1 (NR0B1) inhibitors, primary screen, cell-based, HEK293, Gal4-DAX1, luciferase luminescence; Nuclear receptor subfamily 0 group B member 1 (Homo sapiens), P51843; HEK293 Gal4-DAX1 luciferase reporter; inhibition, % at 6.75 µM; 340,000 tested, 0.99% active; AID 504766, 2011;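 active = inhibition above the mean over all tested compounds plus 3 SD, cut at about 4.2% in these data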;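 note: 0% = DAX1-transfected cells with DMSO and 100% = empty-vector control cells with DMSO; inhibition shows as a rise in luminescence from relieved DAX1 repression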
Target sequence (P51843 207-470 limits assumed): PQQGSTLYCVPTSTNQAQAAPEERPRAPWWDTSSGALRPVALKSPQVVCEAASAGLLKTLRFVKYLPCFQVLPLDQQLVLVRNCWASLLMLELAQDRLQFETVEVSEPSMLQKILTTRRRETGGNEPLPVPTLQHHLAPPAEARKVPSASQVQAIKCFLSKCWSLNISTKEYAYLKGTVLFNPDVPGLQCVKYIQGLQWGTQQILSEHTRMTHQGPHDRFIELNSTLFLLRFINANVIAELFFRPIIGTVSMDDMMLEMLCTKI
DAX1 inh-2 = DAX1 (NR0B1) inhibitors on StAR promoter, primary screen, cell-based, luminescence, SF-1 (NR5A1), full-length DAX-1; HEK293T StAR-luciferase reporter, SF-1/DAX-1 repression relief; inhibition, % at 6.8 µM; 370,000 tested, 1.1% active; AID 652010, 2013;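 active = inhibition above the mean over all tested compounds plus 3 SD, cut at about 3.6% in these data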;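 note: 0% = DAX-1 cells with DMSO and 100% = cells lacking DAX-1 with DMSO; higher inhibition means more luminescence from relief of DAX-1 repression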
SMARCA2 conf = SMARCA2 (BRM) function activators, confirmation, cell-based, luminescence, triplicate; shares compounds with SMARCA2 act; MG213 cells, MMTV-luciferase with dexamethasone, overnight; MG213 cells expressing E1A, Rb sequestered; DMSO wells 0%, reference activator 100%; activation, % at 9.1 µM; 3,500 tested, 30% active; AID 652260, 2013;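 active = activation above its plate's cutoff, the mean activation of tested wells plus 3 SD, cut at about 7.9% in these data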
GAL4-VP16 Luc = GAL4-VP16 luciferase reporter activation, counter-screen for SMARCA2 (BRM) activator project, cell-based, pG5luc, luminescence, high throughput | shares compounds with SMARCA2 act | HEK293 GAL4-VP16 pG5luc reporter; scaled: DMSO wells 0%, SAHA wells 100% | activation, % at 9.1 µM | 3,500 tested, 41% active;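 active = activation above the solvent-only control well mean plus 3 SD, averaged across control plates, cut at about 5.2% in these data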
Active calls of the source: *; nt = not tested or not shown.

SMILES	hgDAF12 agonist	ssDAF12 agonist	SMARCA2 act	hcDAF-12 act	DAX1 inh-1	DAX1 inh-2	SMARCA2 conf	GAL4-VP16 Luc
O=C(NCCCNCCCNC(=O)c1ccccn1)c1ccccn1	1	-1	12*	-1	2	0	-3	1
Clc1ccc2oc(-c3ccccc3)nc2c1	4	0	3	1	0	1	nt	nt
Cc1cccc(C(=O)OCC(=O)NCC2CCCO2)c1O (centres undefined)	0	-1	9.2*	2	0	0	1	0
CSc1ncc(OCc2ccccc2)c(=O)[nH]1	-2	-1	10*	1	1	0	0	0
COc1cccc2c3c(c(=O)[nH]c12)CC(C)(C)O3	0	-2	12*	1	nt	0	-1	0
Cc1ccc(NC(=O)N2CCCCCC2)c(C)c1	2	-1	9.6*	0	1	3	6	0
COc1ccc(-c2cc3cc(OC)c(OC)cc3cn2)cc1	3	-1	7	0	1	0	nt	nt
Cc1cc(-c2ccc(Br)s2)nc(-n2cccc2)n1	9	-1	12*	0	0	1	-5	4
NNC(=O)CNC(=O)c1ccccc1F	-1	-1	0	-2	1	-1	nt	nt
O=C1OC(/C(=C\Nc2ccc(F)cc2F)[N+](=O)[O-])c2ccccc21 (centres undefined)	0	-1	13*	0	0	-1	3	2
COc1cccc(-c2cc(C(=O)NCc3ccco3)no2)c1	9	-1	8.4*	2	0	2	7	11*
CCOC(=O)C1(Cc2ccc(OC)cc2)CCN(C(=O)CCc2cccnc2)CC1	1	-1	1	-1	-2	0	nt	nt
CSc1nc(Cc2ccccc2)cc(=O)[nH]1	0	-1	3	1	0	0	nt	nt
Cc1nc2oc3ccccc3c(=O)c2cc1C(=O)O	0	-1	0	0	0	0	nt	nt
COc1ccc(-c2cc(C(=O)OCC(=O)c3c(N)n(C)c(=O)n(C)c3=O)c3ccccc3n2)cc1	4	-2	-4	1	-1	0	nt	nt
CC(=O)c1ccc(N2CCN(C(=O)CNS(=O)(=O)c3ccc4c(c3)OCCCO4)CC2)c(F)c1	-3	-1	-3	-2	-1	-1	nt	nt
CC1(C)CC(=O)C/C(=N\NC(=O)Cc2ccccc2)C1	0	-1	10*	-3	-1	0	1	1
CCCNC(=O)C1(C)CCCN(C(=O)c2cccc(Cl)c2)C1 (centres undefined)	-3	-1	9.3*	-2	nt	0	0	1
CC(=O)Nc1cc2c3ccccc3ccc2c2ccccc12	3	-1	-2	0	1	-1	nt	nt
Cc1cc(OCC(=O)Nc2sc3c(c2C#N)CC(C)(C)NC3(C)C)c(C(C)C)cc1Cl	-2	0	1	-2	0	0	nt	nt
CCCOc1ccc(-c2cc3onc(-c4ccccc4)c3c(=O)n2C)cc1	5	-1	6	3	1	2	nt	nt
Cc1cc(C(=O)Nn2c(-c3ccncc3)nc3ccccc3c2=O)ccc1[N+](=O)[O-]	-3	0	-2	-1	1	-1	nt	nt
Cc1ccc(NC(=S)NC(=O)C2CC2)c(C)c1	7	0	8.8*	3	1	4.0*	4	2
Cc1c(Cl)cccc1NC(=O)c1cc(-c2ccccc2O)n[nH]1	9	-1	0	5	1	1	nt	nt
CN(Cc1cc(=O)[nH]c2ccccc12)C(=O)c1ccccc1	3	0	9.4*	5	1	0	0	1
SMILES	hgDAF12 agonist	ssDAF12 agonist	SMARCA2 act	hcDAF-12 act	DAX1 inh-1	DAX1 inh-2	SMARCA2 conf	GAL4-VP16 Luc
c1ccc2c(c1)CCCN2c1nc(N2CCOCC2)nc(N2CCOCC2)n1	0	0	-2	0	1	-1	nt	nt
C=C(c1ccc(OC)cc1)c1ccc(OC)cc1	1	-1	9.3*	1	1	0	2	2
O=C(N/N=C/c1ccc(Cl)cc1Cl)c1n[nH]c2c1CCCC2	2	-1	9.5*	0	0	1	6	8.0*
COc1ccccc1N(Cc1cc(=O)[nH]c2ccccc12)C(=O)c1ccccc1	-5	-1	9.8*	-1	0	0	-2	0
N#Cc1c(NCCN)nc(-c2ccco2)c2c1CCCC2	1	-1	9.7*	0	0	-1	31*	0
CCc1cc(C(=O)O)c(NC(=O)/C=C/c2ccc(OC)cc2)s1	10	0	13*	5	1	2	1	6.1*
O=C(CNC(=O)c1cccs1)c1ccc([N+](=O)[O-])cc1	4	-1	2	1	1	2	nt	nt
O=C(O)c1ccccc1C(=O)c1ccc(F)c(F)c1	-1	0	-2	0	2	0	nt	nt
O=C(c1cccs1)N(C(=O)c1cccs1)c1ccc(Br)cn1	10	0	4	3	2	1	nt	nt
Cc1ccc(-c2nnc(-c3cc(C)on3)o2)cc1	12*	0	9.0*	3	4	2	7	9.2*
S=c1[nH]ccn1Cc1ccccc1	0	-1	8.9*	0	0	0	-1	1
Cn1c(SCCc2ccccc2)nnc1-c1ccco1	13*	0	9.4*	5	nt	2	6	5
